# TRHR ag: qHTS for Small Molecule Agonists and Allosteric Enhancers of Human TRH Receptor: Primary Screen for Agonists; 360,000 tested, 0.18% active; activation, % at 2 µM; Thyrotropin-releasing hormone receptor (Homo sapiens), P34981; TRHR cells, calcium flux fluo-8, FDSS agonist mode; in the data active means activation above about 30%; further: 0% is about no effect
#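 Read-out: compound-evoked intracellular calcium rise in TRHR cells, fluo-8 dye, kinetic FDSS fluorescence at 1 s/cycle following a 10-cycle baseline. Cells cultured overnight before dye loading (30 min–1.5 h, RT).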
# TRHR enhancer: qHTS for Small Molecule Agonists and Allosteric Enhancers of Human TRH Receptor: Primary Screen for Enhancers; enhancement, % at 2 µM; 360,000 tested, 0.66% active; Thyrotropin-releasing hormone receptor (Homo sapiens), P34981; TRHR cells, fluo-8 calcium fluorescence, EC20 TRH enhancement; in the data active means enhancement above about 30%; further: 0% is about no effect
#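 Enhancer read-out: after compound pinning and an initial kinetic agonist-mode read, an EC20 of TRH (10 nM final) was injected and fluo-8 calcium signal (Ex 480/Em 530) followed at 1 s/cycle for 100 cycles in TRHR-expressing cells.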
# TRPV1 agonist: HTS Assay for Compounds that Act as Agonists of the Vanilloid Receptor 1 | TRPV1-expressing cells, Fluo-8 calcium influx, agonist mode | 320,000 tested, 0.19% active | AID 540275, 2011 | activation, % at 8.33 µM | Transient receptor potential cation channel subfamily V member 1 (Homo sapiens), Q8NER1; in the data active means activation above about 80%; inconclusive means between about 30% and that limit; further: 0% is about no effect
#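 TRPV1-expressing cells were cultured overnight at 35.5C and loaded with Fluo-8 calcium dye for 40 to 90 min at room temperature. After a 10 s baseline, compound was added and calcium influx was read kinetically for 3 min (ex 480/em 520 nm).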
# TRPV1 PAM: HTS Assay for Compounds that Act as Potentiators of the Vanilloid Receptor 1; Transient receptor potential cation channel subfamily V member 1 (Homo sapiens), Q8NER1; TRPV1-expressing cells, Fluo-8 calcium influx, capsaicin EC20 potentiation; potentiation, % at 8.33 µM; 320,000 tested, 0.02% active; AID 540277, 2011; in the data active means potentiation above about 80%; inconclusive means between about 30% and that limit; further: 0% is about no effect
#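 Cells expressing TRPV1 were dye-loaded with Fluo-8 and read kinetically: 10 s baseline, 3 min after compound (agonist portion), then 2 min after EC20 capsaicin (allosteric enhancer portion). Calcium-bound dye fluorescence at 480/520 nm.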
# TRPML1 blocker: qHTS for Inhibitors of the Human Mucolipin Transient Receptor Potential 1 (TRPML1); AID 624415, 2012; Mucolipin-1 (Homo sapiens), Q9GZU1; TRPML1-inducible cells, Ca2+ dye fluorescence, FDSS; active compounds read low; inhibition of EC80 agonist-evoked calcium signal; activity change, negative = inhibition, % (test concentration not listed); 390,000 tested, 0.02% active; in the data active means activity change below about -50%; inconclusive means between about -30% and that limit;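 further: stimulus is agonist 54-4 at its EC80 concentration; on the % scale 0 is the no-effect control and ±100 the full control effect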
# Target sequence (Q9GZU1 whole entry, looked up): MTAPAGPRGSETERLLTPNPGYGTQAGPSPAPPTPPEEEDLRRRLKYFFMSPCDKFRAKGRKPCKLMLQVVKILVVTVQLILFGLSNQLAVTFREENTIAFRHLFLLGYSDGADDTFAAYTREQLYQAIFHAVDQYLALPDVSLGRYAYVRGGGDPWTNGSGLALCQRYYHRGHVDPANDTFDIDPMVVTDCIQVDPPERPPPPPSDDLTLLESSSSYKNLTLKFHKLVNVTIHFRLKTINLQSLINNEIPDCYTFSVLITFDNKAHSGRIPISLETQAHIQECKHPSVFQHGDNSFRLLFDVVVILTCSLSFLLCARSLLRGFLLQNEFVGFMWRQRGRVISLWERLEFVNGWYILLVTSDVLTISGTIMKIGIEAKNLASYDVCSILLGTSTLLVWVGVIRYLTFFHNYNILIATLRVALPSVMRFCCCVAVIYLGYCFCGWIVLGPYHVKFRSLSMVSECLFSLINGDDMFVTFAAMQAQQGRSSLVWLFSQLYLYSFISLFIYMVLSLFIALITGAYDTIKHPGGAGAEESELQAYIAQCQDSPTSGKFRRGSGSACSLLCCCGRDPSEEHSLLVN
#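 TRPML1-DL cells, Tet-induced overnight (~16 h, 37 °C) at 1,500 cells/well, were loaded with Ca8 no-wash dye plus quencher for 45-90 min at room temperature. Compounds were pinned during FDSS kinetic reading; agonist 54-4 at EC80 (4 uM final) then added.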
# TRPML1 agonist: qHTS for Agonists of the Human Mucolipin Transient Receptor Potential 1 (TRPML1); TRPML1-expressing cells, Ca2+ dye fluorescence, FDSS; activation, % (test concentration not listed); 410,000 tested, 0.12% active; in the data active means activation above about 50%; inconclusive means mostly about 30% to 49%; further: 0% is about no effect
#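 Calcium fluorescence on an FDSS kinetic reader gave the read-out. Tet-induced TRPML1-DL cells were plated overnight, dye-loaded (Ca8 with quencher, 45-90 min, room temperature, dark), then read 110 s after compound addition, and again 110 s after 4uM final 54-4 (EC80).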
# Active calls of the source: *; ? = inconclusive; nt = no result shown. This is a sample that favours compounds with a hit; in the whole collection about 0.99% have one here.
SMILES,TRHR ag,TRHR enhancer,TRPV1 agonist,TRPV1 PAM,TRPML1 blocker,TRPML1 agonist
CCCC(=O)Nc1ccc(C(=O)NCCc2ccc(F)cc2)cc1,-0.1,34.1*,3.4,6.5,0.1,-0.8
CN(C)c1ccc(/C=C/c2ccnc3ccc(Cl)cc23)cc1,nt,nt,nt,nt,nt,5.3
Cn1c(=O)c(NCCc2ccccc2)c2c3c(cccc31)C(=O)c1ccccc1-2,175.4*,-18.3,92.5*,22.6,-11.4,104.4*
CCN(CC)c1ccc2cc(C(C)=O)c(=O)oc2c1,66.5*,-1.9,?,-30.4,-0.4,71.9*
O=C(NCc1nc(-c2ccccc2)no1)Nc1ccc(F)cc1,-0.2,40.3*,?,-4.3,33.7,1.7
CS(=O)(=O)Nc1cccc(-c2cc(F)c(S(=O)(=O)N3CCN(S(=O)(=O)c4ccc5c(c4)OCCO5)CC3)cc2F)c1,-0.3,1.9,nt,nt,nt,nt
Cc1ccc(S(=O)(=O)Nc2ccccc2NS(=O)(=O)c2ccc(C)cc2)cc1,nt,nt,nt,nt,nt,-1.3
CC(C)(C)c1ccc(C(=O)NC(=S)NNC(=O)c2cccs2)cc1,33.6*,6.8,?,-19.9,-16.2,74.0*
CC1(C)CC(=O)C(C(c2ccco2)C2C(=O)CC(C)(C)CC2=O)C(=O)C1,0.1,38.6*,2.0,-7.7,1.6,-1.0
Cc1cccc(C(=O)NC(=S)NNC(=O)c2cccs2)c1,41.9*,-9.6,?,-26.8,12.0,15.7
Cc1ccc(-c2noc(-c3ccc(N4CCOCC4)c([N+](=O)[O-])c3)n2)cc1,0.0,-4.7,nt,nt,-13.1,-0.5
Cc1ccc(C)c(N2CCN(S(=O)(=O)c3c(C(=O)N4CCC(C)CC4)c(C)n(C)c3C)CC2)c1,-0.9,-6.2,nt,nt,-12.7,54.9*
CC(=O)Nc1ccc(S(=O)(=O)O)c2cc(S(=O)(=O)O)c(N=Nc3ccc(N=Nc4ccc(S(=O)(=O)O)cc4)c4ccc(S(=O)(=O)O)cc34)c(O)c12,nt,nt,nt,nt,nt,-1.1
CN(C)c1ccc(/C=C/c2ccnc3ccc(Br)cc23)cc1,nt,nt,nt,nt,nt,54.5*
CCCCNc1c2c3c(cccc3n(C)c1=O)C(=O)c1ccccc1-2,94.4*,-3.6,?,2.4,-15.0,88.8*
Cc1ccnc(NC(=O)C2CCN(S(=O)(=O)c3ccc(Cl)c(C(F)(F)F)c3)CC2)c1,0.3,-11.6,7.9,-1.8,8.8,2.2
Cn1cc(S(=O)(=O)c2ccc(Cl)cc2)c(=O)c2cc(F)c(N3CCCCCC3)cc21,0.5,34.7*,nt,nt,6.5,-0.3
COc1ccc(NC(=O)c2sc3nc(Cc4ccccc4)cc(C(F)(F)F)c3c2N)cc1OC,2.5,31.9*,8.9,2.5,-3.9,0.1
O=C(NCc1ccc(Cl)cc1)c1cnc2sc(N3CCCCCC3)nn2c1=O,0.1,1.7,nt,nt,8.6,-0.4
CCCc1c(C)c2ccccc2[nH]c1=O,-0.6,40.8*,1.4,0.0,-12.8,1.3
CCCOc1ccc(C(=O)NNC(=S)NC(C)=O)cc1,0.5,-1.8,-1.1,16.0,5.2,1.5
CN(C)c1ccc(C=Cc2ccnc3ccccc23)cc1N,nt,nt,nt,nt,nt,0.0
CNC(=O)c1cc(S(=O)(=O)N2CC(C)OC(C)C2)ccc1N1CCCCC1 (configuration not stated),-0.2,40.8*,-0.6,-0.2,-17.5,-0.3
CCN(N=O)c1ccc(/C=C2\C=Cc3ccccc32)cc1,nt,nt,nt,nt,nt,1.0
Cc1cnc2c(C)cccc2c1C,nt,nt,nt,nt,nt,-0.4
SMILES,TRHR ag,TRHR enhancer,TRPV1 agonist,TRPV1 PAM,TRPML1 blocker,TRPML1 agonist
CC(C)N(c1ccc(C=O)cc1)C(C)C,nt,nt,nt,nt,nt,-1.1
Cc1cccc(S(=O)(=O)Nc2cc(Cl)ccc2N2CCOCC2)c1,nt,nt,nt,nt,-16.2,72.0*
CN1CCN(c2cc(=O)n(C3CCCCC3)c(=O)[nH]2)CC1,0.6,-8.1,-2.2,2.7,13.7,-0.1
Cc1ccc(S(=O)(=O)Nc2ccccc2N2CCCCC2)cc1,nt,nt,nt,nt,-3.0,76.4*
CCN(C(=O)c1cc2c(Cl)nc3ccc(C)cc3c2s1)c1cc(OC)ccc1OC,0.8,-4.6,nt,nt,30.2,-0.1
CCOC(=O)C1CCCN(C(=O)c2cc3cc(Br)ccc3oc2=O)C1 (configuration not stated),-2.1,30.7*,10.1,-10.0,-5.9,-0.5
Cc1ccc(CNC(=O)CO/N=C/c2ccc(C(C)(C)C)cc2)cc1,1.8,0.2,?,7.9,2.3,2.1
CCNc1c2c3c(cccc3n(C)c1=O)C(=O)c1ccccc1-2,151.1*,-15.5,86.4*,-9.1,-28.8,66.8*
Cn1ccc2cc(-c3ccc4ncnc(NCc5cccnc5)c4c3)ccc21,-0.7,-4.8,nt,nt,nt,nt
CCOC(=O)[C@H]1[C@H]2COc3ccc(Br)cc3[C@@H]2N2C(=O)c3cc(F)c(F)cc3NC(=O)[C@@]12C,0.2,1.5,84.1*,?,4.5,1.9
C/C(CC(=O)Nc1ccc(C)c(Cl)c1)=N\NC(=O)c1cccc(O)c1,0.3,31.6*,-6.8,6.3,4.1,-1.5
Cc1ccc(C)c(S(=O)(=O)c2cn(C)c3cc(N4CCCCC4C)c(F)cc3c2=O)c1 (configuration not stated),0.1,37.5*,nt,nt,8.9,0.7
C=C1C=C(C)n2ncc(C(=O)Nc3ccc(F)cc3F)c2N1,nt,nt,nt,nt,nt,-0.9
CCOC(=O)[C@H]1[C@H]2COc3cc(OC)ccc3[C@@H]2N2C(=O)c3ccc(C)cc3NC(=O)[C@@]12C,-0.4,5.2,82.2*,4.8,35.3,3.1
CCN(CC)c1ccc(/C=C/c2ccccn2)cc1,nt,nt,nt,nt,nt,26.8
CC(=O)Nc1ccc(S(=O)(=O)N2CCOCC2)cc1,0.8,-4.6,-0.1,5.2,-2.3,-0.6
Cc1ccc2nc(NC(=O)CS(=O)(=O)Cc3ccccc3)sc2c1,1.0,4.6,84.6*,-0.1,-10.9,0.9
